Bead autofluor = flagged as autofluorescent in microsphere protease counterscreen | compound autofluorescence counterscreen, microsphere flow cytometry; stronger effect = higher value | fluorescence intensity (test concentration not listed) | 360,000 tested, 3.1% active | AID 624483; in the data active means fluorescence intensity above about 16000; inconclusive means no clear call, values can overlap the other calls
BoNT-F LC inh = BoNT F light chain protease inhibition | Multiplex microsphere protease cleavage assay, flow cytometry | inhibition, % at 10 µM | 360,000 tested, 0.22% active | AID 588497; in the data active means inhibition above about 35%, passing the limit was not always enough; inconclusive means no clear call, values can overlap the other calls; further: plate controls were buffer without enzyme for full effect and enzyme alone for no effect
BoNT-A LC inh2 = inhibitors of Botulinum neurotoxin A light chain protease. multiplex microsphere protease substrate cleavage, flow cytometry. inhibition, % at 10 µM. 360,000 tested, 0.17% active; further: plate controls were buffer without enzyme for full effect and enzyme alone for no effect
Anthrax LF prot = anthrax lethal factor protease inhibition; P15917; multiplex microsphere protease cleavage assay, LF; inhibition, % at 10 µM; 360,000 tested, 0.12% active; further: plate controls were buffer without enzyme for full effect and enzyme alone for no effect
Target sequence (P15917 whole entry, looked up): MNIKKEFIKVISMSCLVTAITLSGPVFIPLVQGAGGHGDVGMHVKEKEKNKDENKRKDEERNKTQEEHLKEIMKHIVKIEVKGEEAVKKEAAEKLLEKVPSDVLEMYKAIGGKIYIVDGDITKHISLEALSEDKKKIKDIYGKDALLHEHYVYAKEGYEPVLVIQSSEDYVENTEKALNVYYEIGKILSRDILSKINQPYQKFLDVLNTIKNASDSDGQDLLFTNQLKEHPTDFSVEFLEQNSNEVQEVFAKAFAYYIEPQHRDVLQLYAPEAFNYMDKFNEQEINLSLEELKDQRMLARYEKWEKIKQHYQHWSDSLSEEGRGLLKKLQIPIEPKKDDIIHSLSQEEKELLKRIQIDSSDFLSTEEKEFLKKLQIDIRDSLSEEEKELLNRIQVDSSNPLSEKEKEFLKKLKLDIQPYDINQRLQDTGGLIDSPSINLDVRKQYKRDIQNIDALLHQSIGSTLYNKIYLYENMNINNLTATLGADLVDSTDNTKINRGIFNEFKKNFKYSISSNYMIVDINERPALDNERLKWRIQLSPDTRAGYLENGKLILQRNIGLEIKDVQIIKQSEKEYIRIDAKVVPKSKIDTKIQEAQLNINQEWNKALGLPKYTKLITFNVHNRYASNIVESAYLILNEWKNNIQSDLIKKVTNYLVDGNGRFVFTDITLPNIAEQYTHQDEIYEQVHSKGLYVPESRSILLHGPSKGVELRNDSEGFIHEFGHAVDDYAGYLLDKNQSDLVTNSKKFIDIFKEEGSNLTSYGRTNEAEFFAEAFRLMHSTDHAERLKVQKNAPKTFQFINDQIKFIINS
MazEF act = MazEF (E. coli) toxin RNase activation | P0AE70 | FAM/BHQ RNA-DNA oligo cleavage fluorescence, 5 h | activation, % at 20 µM | 350,000 tested, 0.32% active; in the data active means activation above about 50%
Numbers without * were called inactive; ? = inconclusive; / = no result shown; + = active, no number. An excerpt weighted towards active compounds, which were near 3.7% of everything screened. Unless noted, no stated cut-off is given here; in the data, active means inhibition above about 30%; inconclusive means no clear call, values can overlap the other calls; inactive means below that.

SMILES	Bead autofluor	BoNT-F LC inh	BoNT-A LC inh2	Anthrax LF prot	MazEF act
C=CCn1c(SCC(=O)c2cccs2)nc2sc(CC)cc2c1=O	22827*	5	2	1	5
COc1ccc([C@@H]2C[C@H]3[C@@H](CN2S(=O)(=O)c2ccccc2)C(=O)C[C@@H](c2cccc(Cl)c2)N3S(=O)(=O)c2ccc(C)cc2)cc1	6150	-8	-1	-2	/
Cc1ccc(/C=c2\sc3nc(-c4ccccc4Br)nn3c2=O)o1	3367	-15	5	7	6
COc1ccc(CCCNC(=O)C2Cc3c(-c4ccccc4)ccnc3O2)cc1 (stereo unspecified)	3916	-4	0	-8	/
O=C(NCCCN1CCOCC1)c1cccs1	19558*	5	?	-5	2
CC(C)Nc1nc(Nc2ccccc2Cl)c2sccc2n1	3745	-4	0	-7	/
CC1CCCC(CC(N)=O)CC1 (stereo unspecified)	4372	-6	0	-1	7
CCSc1ncc(Cl)c(C(=O)Nc2sc3c(c2C(=O)NCc2cccnc2)CCCC3)n1	8984	-19	-1	-8	112*
COC(=O)N1CCN(c2ccc(C(C)=O)cc2)CC1	18481*	9	?	-5	0
Cc1ccnc(Sc2ccc([N+](=O)[O-])cc2[N+](=O)[O-])n1	21298*	0	-1	-1	6
O=C(Nc1ccccc1C(F)(F)F)N1CCCCCC1	8624	3	2	8	-5
C[C@H]1CNC(=O)c2c(C(=O)NC3CCN(C(=O)OC(C)(C)C)CC3)ncn21	4493	-5	0	-9	/
COc1ccc(/C=C2/CCOC2=O)cc1	2686	-10	0	0	1
CCN1CNC(=S)N(c2cccc(C)c2C)C1	20115*	-3	?	-2	-6
CCCCOC(=O)Nc1cccc(C(C)=O)c1	16653*	-2	0	-3	1
CN(Cc1ccccc1N1CCCC1)C(=O)c1cc2cc(Cl)ccc2o1	4053	-2	0	-8	0
COCC(=O)Nc1cc(C)cn(Cc2c(F)cccc2Cl)c1=O	3738	?	-6	10	8
CC(C)NC(=O)c1ccc2c(=O)n(CC3CCCO3)c(=S)[nH]c2c1 (stereo unspecified)	3118	1	0	-4	6
COc1ccc([C@@H]2[C@H]3C(=O)N(c4cccc(C(F)(F)F)c4)C(=O)[C@H]3ON2C)cc1	21509*	4	2	-1	7
CCOc1cc(C2c3c(n[nH]c3C)C(=O)N2c2ccc(C)cc2)ccc1O (stereo unspecified)	23172*	2	1	-1	0
CN1CCN(c2nc3c(c(=O)[nH]c(=O)n3C)n2CCCSc2ncccn2)CC1	22784*	0	1	-1	1
O=C1c2cccc3c([N+](=O)[O-])ccc(c23)C(=O)N1c1nccs1	23502*	-1	0	-2	12
Cc1occc1C(=O)n1nnc2ccccc21	/	/	/	/	-1
CCOC(=O)c1sc(NS(=O)(=O)c2ccccc2Cl)nc1C	26130*	-8	-6	-1	0
CC1=C(C(=O)N(C)C)CC(CC(=O)NCCCN(C)C)C(=O)N1Cc1ccccc1 (stereo unspecified)	3930	-3	0	-2	3
SMILES	Bead autofluor	BoNT-F LC inh	BoNT-A LC inh2	Anthrax LF prot	MazEF act
COc1ccc(NS(=O)(=O)c2ccc3c(c2)OCCO3)cc1OC	4983	3	0	1	3
CCOc1ccc(NC(=O)c2c(NC(=O)CNCCN3CCOCC3)sc3c2CCC3)cc1	6212	0	1	-1	-4
O=C(Nc1cccc(-c2cccc(Cl)c2)c1)C1CCN(Cc2nccs2)CC1	3969	-8	0	-2	8
CC1CCCC(C)N1C(=O)C1CC(c2ccc(F)cc2)=NO1 (stereo unspecified)	17330*	-4	-3	0	6
O=C(Nc1ccc(S(=O)(=O)N2CCOCC2)cc1)c1ccco1	4574	-5	-1	-2	14
COc1ccc(-c2ccc(-c3noc(-c4ccccc4C)n3)c(OC)n2)cc1	3041	0	0	-1	-23
O=C(c1cccc(Cl)c1Cl)N1CCN(c2ccccn2)CC1	16331*	-1	?	-2	-1
O=C(O)c1ccc2c(c1)C(=O)N([C@H](Cc1cccc3ccccc13)C(=O)O)C2=O	3854	-1	0	4	/
Nc1c(C(=O)C2CC2)sc2nc(-c3ccccc3)cc(C(F)(F)F)c12	7328	10	8	-4	+

Screening data from PubChem.
